For the first experiment, the target named is PEG-3 (UniProt Q6IN02). As to the kind of experiment: inhibition of PEG-3 promoter-driven reporter – cell-based, HeLa, luciferase, CREF/GAPDH counter-screen panel, dose response (AID 624167). As to conditions: CREF/GAPDH counter-screens; HeLa PEG-Prom luciferase reporter, overnight, run 1, dose range 1, at 100 µM (top of the series) unless noted.
PEG-3, sequence (Q6IN02 whole entry, looked up): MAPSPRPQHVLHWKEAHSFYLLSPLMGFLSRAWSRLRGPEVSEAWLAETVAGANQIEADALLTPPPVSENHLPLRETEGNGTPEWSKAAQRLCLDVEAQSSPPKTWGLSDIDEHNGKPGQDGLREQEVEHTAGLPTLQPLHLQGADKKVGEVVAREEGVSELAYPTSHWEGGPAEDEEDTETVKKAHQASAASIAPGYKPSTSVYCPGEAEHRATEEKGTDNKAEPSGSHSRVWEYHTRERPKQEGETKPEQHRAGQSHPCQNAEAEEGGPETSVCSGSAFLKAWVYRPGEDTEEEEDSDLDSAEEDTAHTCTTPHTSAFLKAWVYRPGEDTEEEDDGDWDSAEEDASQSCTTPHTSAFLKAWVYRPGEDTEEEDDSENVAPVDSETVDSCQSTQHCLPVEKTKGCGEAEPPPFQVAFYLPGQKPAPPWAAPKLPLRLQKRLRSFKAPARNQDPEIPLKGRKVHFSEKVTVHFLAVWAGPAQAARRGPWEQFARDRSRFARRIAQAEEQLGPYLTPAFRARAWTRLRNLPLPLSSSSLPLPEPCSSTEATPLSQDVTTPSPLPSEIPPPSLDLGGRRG
On to `CCN(CC)CCNc1cccc2sc3ccccc3c(=O)c12`, for which the inhibition (usually the drop in the measured response relative to a control, in per cent) worked out at 94.6%.
On the same count and under the same terms, the result for `Cn1c(=O)c(C(=O)CCl)c(N)n(Cc2ccccc2)c1=O` reads 102%.
Same read-out and setting: the result for `COc1ccc(C2c3ccc4ccccc4c3Oc3ncn(CCCO)c(=N)c32)cc1` (stereo not given) reads 102%.
On to `CN(C)CCNc1ccc2ncn3c4ccc(O)cc4c(=O)c1c23`, for which the inhibition is 101%.
On the same count and under the same terms, the result for `COc1cc(CNCCN2CCOCC2)ccc1OCc1ccc(Cl)cc1Cl` reads 102%.
Still for that read-out and setting: the result for `COc1ccc(CN(C)C(=O)C(Cc2ccccc2)NC(=O)c2ccccc2)cc1F` (stereo not given) reads 99.1%.
On the same count and under the same terms, the result for `Cc1ccc(CC2(OCCN(C)C)CCC(C(C)(C)C)CC2)cc1` (stereo not given) reads 99.6%; that for `Cc1ccc(-n2cc(CNCCCn3ccnc3C)c(-c3ccc(F)cc3)n2)cc1`, 99.8%; that for `COc1cc(CNC(C)(C)CO)cc(Br)c1OCc1ccc(Cl)cc1`, 99%.
On to `COc1ccc(C(O)(CCC(C)C)C(CN2CCOCC2)c2ccccc2)cc1` (stereo not given), for which the inhibition came to 96.5%.
Turning to `CCOc1cc(CNCCCN2CCOCC2)ccc1OCC(=O)Nc1cccc2ccccc12`, the inhibition turned out to be 100%.
The same measure, in the same setting: the result for `Cc1c(CCOC(=O)C23CC4CC(CC(C)(C4)C2)C3)sc[n+]1CC(=O)c1ccccc1` reads 99.3%; that for `O=C(O)c1ccc(N/N=C/c2ccc(OC(=O)c3ccccc3Cl)cc2)cc1`, 99.2%.
`NC(N)=N/N=C/c1ccc(Cl)cc1Cl`: the inhibition was determined as 97.7%.
The same measure, in the same setting: the result for `CC(=O)Nc1cccc(-c2ccnc3c2CC(C)(C(=O)Nc2cccc(OC(F)(F)F)c2)O3)c1` (stereo not given) reads 68.6%.
Take `COc1ccc(/C=C/C(=O)c2ccc3c4c(cccc24)CC3)cc1OC`: the inhibition came to 101%.
Same read-out and setting: the result for `CCC(=C(c1ccc(OC)cc1)c1ccc(OC)cc1)c1cn(CC(O)CN2CCN(C)CC2)c2ccccc12` (stereo not given) reads 99.5%.
Same read-out and setting: the result for `COc1ccc(/C=C/C(=O)c2ccc3c(c2)OCCO3)cc1[N+](=O)[O-]` reads 97.9%; that for `CCN(CC)CCNC(=O)c1ccc(NC(=O)c2cccc(S(=O)(=O)N(C)C3CCCCC3)c2)cc1`, 100%; that for `Cc1ccc2cc3c(N)c4c(C)ccc(C)c4nc3nc2c1`, 94.6%.
Consider `CCOC(=O)CN(C(=O)CSc1nnc2c(n1)[nH]c1ccc(F)cc12)c1ccccc1`, for which the inhibition amounted to 99.9%.
For the compound `O=C(C[n+]1ccc(-c2cc(C(=O)Nc3cccc(C(F)(F)F)c3)c3ccccc3n2)cc1)c1cccc([N+](=O)[O-])c1`, the inhibition amounted to 101%.
On the same count and under the same terms, the result for `COc1cc(NC(=O)Nc2nc(C(N)CCc3ccccc3)cs2)cc(OC)c1OC` (stereo not given) reads 99.2%; that for `O=C(/C=C/c1cc(Br)ccc1O)c1ccco1`, 102%; that for `Cc1ccc(N2CC(C(=O)Nc3nccs3)CC2=O)cc1Cl` (stereo not given), 99.5%.

The target of a further experiment is PEG-3 (UniProt Q6IN02). The description is as above. The settings on record: CREF/GAPDH counter-screens; HeLa PEG-Prom luciferase reporter, overnight, run 2, dose range 1, at 100 µM (top of the series) unless noted. In general terms: Counterscreens check selectivity or assay interference.
On to `O=C(Nc1ccccc1N1CCOCC1)c1cc(-c2ccncc2)nc2ccccc12`, for which the inhibition was 88%.
On the same count and under the same terms, the result for `CCN(CC)CCn1c2ccccc2c2cnc(N)c(C#N)c21` reads 102%.
Same read-out and setting: the result for `CCC1CCCCN1S(=O)(=O)c1ccc(C(=O)N(CCCN(C)C)c2nc3cc4c(cc3s2)OCO4)cc1` (stereo not given) reads 96.1%; that for `COC(=O)c1ccccc1-c1ccc(/C=N/Nc2nc(N3CCCC3)nc(N3CCCC3)n2)o1`, 102%; that for `O=S(=O)(c1cccc(F)c1)N1CCN(c2nc(-c3cccnc3)nc3ccccc23)CC1`, 46.2%.
As to `CC(C)(C)OC(=O)CC(S(=O)(=O)c1ccccc1)S(=O)(=O)c1ccccc1`, the inhibition is 101%.
Same read-out and setting: the result for `CC(C(=O)NC1CCCC1)N(C(=O)Cn1nnc(-c2ccc(F)cc2)n1)c1ccccc1F` (stereo not given) reads 102%; that for `CCCOC(=O)c1cccc(Nc2nc(-c3cccnc3)nc3ccccc23)c1`, 101%; that for `COCOCCn1cc(CN2CCS(=O)(=O)N(Cc3ccc(-c4ccc(Cl)c(Cl)c4)cc3)C(C(C)C)C2=O)nn1` (stereo not given), 97.8%.
`COc1ccc(-c2ccc3[nH]c4c(c3c2)CCN2C[C@@H]([C@H](C)O)[C@@H](N(C)C(=O)Nc3cc(Cl)cc(Cl)c3)C[C@@H]42)cc1`: the inhibition was 96.5%.
On the same count and under the same terms, the result for `N#C/C(=C\c1cccc([N+](=O)[O-])c1)C(=O)NCc1ccc(Cl)cc1` reads 101%; that for `Cc1cc(/C=c2/sc3nc4ccccc4n3c2=O)c(C)n1-c1ccccn1`, 84.5%.
Take `Cc1cc(C(=O)CN2C(=O)c3ccccc3S2(=O)=O)c(C)n1C(C)C`: the inhibition turned out to be 94.7%.
Still for that read-out and setting: the result for `CC(=O)Nc1cccc(NC(=O)c2cc(-c3cccnc3)nc3ccc(Cl)cc23)c1` reads 97.3%; that for `CC1(C)CC(NC(=O)c2cccc(S(=O)(=O)N(Cc3ccccc3)c3ccccc3)c2)CC(C)(C)N1`, 102%; that for `CCN(CC)CCNc1cccc2sc3ccccc3c(=O)c12`, 95.9%.
Consider `Cn1c(=O)c(C(=O)CCl)c(N)n(Cc2ccccc2)c1=O`, for which the inhibition is 97.2%.
On the same count and under the same terms, the result for `COc1ccc(C2c3ccc4ccccc4c3Oc3ncn(CCCO)c(=N)c32)cc1` (stereo not given) reads 101%.
The same measure, in the same setting: the result for `CN(C)CCNc1ccc2ncn3c4ccc(O)cc4c(=O)c1c23` reads 99.7%.
On to `COc1cc(CNCCN2CCOCC2)ccc1OCc1ccc(Cl)cc1Cl`, for which the inhibition stood at 101%.
Still for that read-out and setting: the result for `COc1ccc(CN(C)C(=O)C(Cc2ccccc2)NC(=O)c2ccccc2)cc1F` (stereo not given) reads 98.2%; that for `Cc1ccc(CC2(OCCN(C)C)CCC(C(C)(C)C)CC2)cc1` (stereo not given), 97.3%; that for `Cc1ccc(-n2cc(CNCCCn3ccnc3C)c(-c3ccc(F)cc3)n2)cc1`, 98.7%.
Still for that read-out and setting: the result for `COc1cc(CNC(C)(C)CO)cc(Br)c1OCc1ccc(Cl)cc1` reads 98.9%; that for `COc1ccc(C(O)(CCC(C)C)C(CN2CCOCC2)c2ccccc2)cc1` (stereo not given), 101%; that for `CCOc1cc(CNCCCN2CCOCC2)ccc1OCC(=O)Nc1cccc2ccccc12`, 101%.
The same measure, in the same setting: the result for `Cc1c(CCOC(=O)C23CC4CC(CC(C)(C4)C2)C3)sc[n+]1CC(=O)c1ccccc1` reads 97.8%.
Consider `O=C(O)c1ccc(N/N=C/c2ccc(OC(=O)c3ccccc3Cl)cc2)cc1`, for which the inhibition came out at 71.9%.
Consider `NC(N)=N/N=C/c1ccc(Cl)cc1Cl`, for which the inhibition was 99.1%.
The same measure, in the same setting: the result for `CC(=O)Nc1cccc(-c2ccnc3c2CC(C)(C(=O)Nc2cccc(OC(F)(F)F)c2)O3)c1` (stereo not given) reads 77.1%.
Still for that read-out and setting: the result for `COc1ccc(/C=C/C(=O)c2ccc3c4c(cccc24)CC3)cc1OC` reads 102%; that for `CCC(=C(c1ccc(OC)cc1)c1ccc(OC)cc1)c1cn(CC(O)CN2CCN(C)CC2)c2ccccc12` (stereo not given), 98.3%; that for `COc1ccc(/C=C/C(=O)c2ccc3c(c2)OCCO3)cc1[N+](=O)[O-]`, 99%.
Same read-out and setting: the result for `CCN(CC)CCNC(=O)c1ccc(NC(=O)c2cccc(S(=O)(=O)N(C)C3CCCCC3)c2)cc1` reads 102%.
On to `Cc1ccc2cc3c(N)c4c(C)ccc(C)c4nc3nc2c1`, for which the inhibition amounted to 93.7%.
The same measure, in the same setting: the result for `CCOC(=O)CN(C(=O)CSc1nnc2c(n1)[nH]c1ccc(F)cc12)c1ccccc1` reads 99.2%; that for `O=C(C[n+]1ccc(-c2cc(C(=O)Nc3cccc(C(F)(F)F)c3)c3ccccc3n2)cc1)c1cccc([N+](=O)[O-])c1`, 102%; that for `COc1cc(NC(=O)Nc2nc(C(N)CCc3ccccc3)cs2)cc(OC)c1OC` (stereo not given), 97.7%.
For `O=C(/C=C/c1cc(Br)ccc1O)c1ccco1`, the inhibition is 101%.
For `Cc1ccc(N2CC(C(=O)Nc3nccs3)CC2=O)cc1Cl` (stereo not given), the inhibition was 63.6%.

These data come from PubChem BioAssay.
